The whole screen tested about 330,000 compounds, of which about 650 (0.2%) were called active. No stated cut-off is given here; in the data, active means inhibition above about 50%; inactive means the rest. What follows is part of a selection rich in actives, with near analogues and random picks from the rest.
Target: Integrin alpha-4 (Homo sapiens) (UniProt P13612)
Assay: VLA-4 integrin binding inhibitors – MLPCN library, flow cytometry, VLA-4 expressing cells, VLA-4 allosteric modulator project, primary screen (AID 2557)
Details: ligand binding flow cytometry, hits give high values, about 7 µM as worked out from the volumes in the protocol

Chain of Integrin alpha-4 (Homo sapiens) (P13612 whole entry, looked up): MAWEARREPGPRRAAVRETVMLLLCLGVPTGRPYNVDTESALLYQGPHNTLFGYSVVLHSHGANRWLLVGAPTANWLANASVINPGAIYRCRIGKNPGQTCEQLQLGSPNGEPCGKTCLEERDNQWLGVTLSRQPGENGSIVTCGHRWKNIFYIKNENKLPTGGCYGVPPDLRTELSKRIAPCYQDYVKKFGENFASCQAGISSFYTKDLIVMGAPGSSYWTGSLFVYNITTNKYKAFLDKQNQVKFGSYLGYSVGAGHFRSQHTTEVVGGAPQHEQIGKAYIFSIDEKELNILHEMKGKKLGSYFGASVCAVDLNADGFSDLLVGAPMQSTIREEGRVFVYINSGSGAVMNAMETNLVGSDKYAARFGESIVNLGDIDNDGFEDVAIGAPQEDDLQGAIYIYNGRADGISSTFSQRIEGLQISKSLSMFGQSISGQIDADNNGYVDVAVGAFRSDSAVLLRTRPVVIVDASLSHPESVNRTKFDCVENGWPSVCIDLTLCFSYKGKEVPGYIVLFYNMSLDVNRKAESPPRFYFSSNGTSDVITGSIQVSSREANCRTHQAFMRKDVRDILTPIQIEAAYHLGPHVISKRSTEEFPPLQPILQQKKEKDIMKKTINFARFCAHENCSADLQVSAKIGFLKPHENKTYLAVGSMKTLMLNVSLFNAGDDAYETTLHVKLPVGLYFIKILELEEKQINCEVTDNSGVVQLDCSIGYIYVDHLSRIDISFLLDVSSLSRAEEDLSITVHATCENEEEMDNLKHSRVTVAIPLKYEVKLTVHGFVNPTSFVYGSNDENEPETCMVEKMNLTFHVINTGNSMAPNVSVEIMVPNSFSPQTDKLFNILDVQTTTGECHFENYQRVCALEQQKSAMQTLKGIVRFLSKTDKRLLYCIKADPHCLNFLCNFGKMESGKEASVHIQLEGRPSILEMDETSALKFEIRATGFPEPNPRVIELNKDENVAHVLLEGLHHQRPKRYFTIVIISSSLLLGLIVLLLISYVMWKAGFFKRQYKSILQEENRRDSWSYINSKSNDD

| SMILES | inhibition |
| --- | --- |
| O=C(NCc1ccc2c(c1)OCO2)C12CC3CC(CC(C3)C1)C2 | 0.46% (inactive) |
| COC(=O)c1ccc(CN(c2ccccc2OC)S(=O)(=O)c2cccs2)o1 | 12.4% (inactive) |
| O=C(CN1C(=O)NC2(CCCCC2)C1=O)NCCc1c[nH]c2ccccc12 | 4.17% (inactive) |
| COC(=O)N/N=C/c1c[n+]([O-])c2ccccc2[n+]1[O-] | 52.6% (active) |
| Cc1ccc(N(C(=O)CNC(=O)c2ccco2)C(C(=O)NC2CCCC2)c2ccncc2)cc1 (stereo not given) | -11.3% (inactive) |
| Cc1[nH]c2ccccc2c1SCC(=O)Nc1nccs1 | 4.64% (inactive) |
| COc1cc(C(C(=O)NC2CCCC2)N(C(=O)c2ccco2)c2ccccc2C(C)=O)cc(OC)c1OC (stereo not given) | -1.99% (inactive) |
| Cc1cc(N2CCCC2=O)cc(C)c1S(N)(=O)=O | 14.9% (inactive) |
| COc1ccccc1NC(=O)/C=C/C(N)=O | 17.5% (inactive) |
| Cc1cc(C)n(CC(O)CN(c2ccccc2)S(=O)(=O)c2ccc3ccccc3c2)n1 (stereo not given) | 50.2% (active) |
| COCCOC(=O)C1=C(C)Nc2nc(C)nn2C1c1ccccc1 (stereo not given) | 76% (active) |
| Cc1cccc(C)c1N1CCN(S(=O)(=O)N2CCCCC2)CC1 | -7.93% (inactive) |
| Cc1nc(NC(=O)C2CCCCC2)sc1C | 3.52% (inactive) |
| O=C(CSc1ncnc2sccc12)NC1CCS(=O)(=O)C1 (stereo not given) | 6.26% (inactive) |
| COc1ccc(Nc2cc(Sc3ccc(OC)cc3)ncn2)cc1 | 4.33% (inactive) |
| COc1ccc(OCC(=O)NNC(=O)C2CCC2)cc1 | 13.2% (inactive) |
| Cc1cc(C)nc(Nc2n[nH]c(-c3ccccc3N)n2)n1 | 2.65% (inactive) |
| Cc1ccc(NC(=O)OCCNC(=O)c2ccncc2)cc1 | -1.13% (inactive) |
| COc1cccc(NC(=O)Nc2nnc(N3CCCCC3C)s2)c1 (stereo not given) | -3.47% (inactive) |
| CCc1ccc(NC(=O)Cn2nc(C)c([N+](=O)[O-])c2C)cc1 | -5.52% (inactive) |

| SMILES | inhibition |
| --- | --- |
| O=C(CCNC(=O)c1ccccc1Cl)NN=Cc1ccco1 | 4.92% (inactive) |
| COc1cccc(N2CCN(C3CC(=O)N(c4ccc(Cl)cc4)C3=O)CC2)c1 (stereo not given) | 94.7% (active) |
| COc1nc(OC)nc(N(C)CCO)n1 | 12.5% (inactive) |
| CCC(C)(C)NC(=O)C(c1cccc(OC)c1OC)N(CC(C)C)C(=O)CCC(=O)Nc1cc(C)on1 (stereo not given) | 1.27% (inactive) |
| CCOc1cc(NC(=S)NCCCN(C)C)c(OCC)cc1NC(=O)C1CC1 | -0.39% (inactive) |
| Cc1cnc(NC(=O)c2ccccn2)s1 | 11.4% (inactive) |
| Cc1cc(C(=O)OCC(=O)Nc2ccccc2Cl)c(C)o1 | -2.15% (inactive) |
| O=C(COc1ccc(S(=O)(=O)NCCc2ccccc2)cc1)N1CCCC1 | 3.9% (inactive) |
| CC1(C)CC(=O)C(N=Nc2c(F)cccc2F)=C(O)C1 | 6.6% (inactive) |
| COc1ccccc1/C=C/C(=O)OCC(=O)NC1CCCCCC1 | 9.38% (inactive) |
| O=C(O)CC(Cc1ccccc1)C(=O)Nc1ccc([N+](=O)[O-])cc1 (stereo not given) | -9.76% (inactive) |
| CN1CCN(C(=O)Cn2c(C(F)(F)F)nc3ccccc32)CC1 | 5.72% (inactive) |
| Cc1ccccc1C(=O)Nc1cccc(-c2nnc(SCC(=O)O)n2C)c1 | 5.4% (inactive) |
| OCC1(CCOc2ccccc2)CCN(Cc2cn[nH]c2-c2ccccc2)CC1 | 0.87% (inactive) |
| COc1cccc(CCNC(=O)c2cccc(NC(=O)C3=C(C)OCCS3)c2)c1 | 4.07% (inactive) |
| Cc1c(NC(=O)c2c([N+](=O)[O-])cnn2C)c(=O)n(-c2ccccc2)n1C | 17.6% (inactive) |
| COC(=O)[C@@]12CCCN1[C@H](c1ccc(-c3ccc(F)cc3)c(OC)c1)[C@H]1C(=O)N(C)C(=O)[C@H]12 | 21.7% (inactive) |
| C=C(C)CNC(=S)/N=c1\scc(C)n1CC | 5.83% (inactive) |
| CC1(C)Cc2cccc(OCC(=O)N3CCN(c4ccc([N+](=O)[O-])cc4)CC3)c2O1 | -21.6% (inactive) |
| O=C(NCc1nnc(SCC(=O)N2CCC(Cc3ccccc3)CC2)o1)c1ccco1 | -6.21% (inactive) |

| SMILES | inhibition |
| --- | --- |
| Cc1cc2cc3c(N)[nH]nc3nc2cc1C | 10.6% (inactive) |
| Cc1cc(NC(=O)COC(=O)/C=C/c2ccc(C)o2)no1 | 4.12% (inactive) |
| O=C(COC(=O)c1ccc2ncsc2c1)Nc1ccc(Cl)cc1 | -15.8% (inactive) |
| CCCCn1c(N)c(N(CCC(C)C)C(=O)COC(=O)c2cccnc2OCC)c(=O)[nH]c1=O | -4.24% (inactive) |
| Cc1ccc(OCC(=O)NNC(=S)NCc2ccccc2)cc1 | -4.04% (inactive) |
| CC(C)(C)C1CCC(C(=O)Nc2cccnc2)CC1 (stereo not given) | 13.3% (inactive) |
| Cc1ccccc1CN1CCNC(=O)C1CC(=O)NCCC1=CCCCC1 (stereo not given) | -8.93% (inactive) |
| CC(=O)N1CCc2cc(S(=O)(=O)Nc3ccccc3N3CCN(C)CC3)ccc21 | 54% (active) |
| O=C(Cn1c(NCCO)nc2ccccc21)c1ccc(Cl)cc1Cl | 62.2% (active) |
| O=C(Nc1ncccc1O)c1ccc(C(=O)c2ccccc2)cc1 | 16.6% (inactive) |
| Cc1ccc2nc(SCc3cn4c(C)cc(C)nc4n3)[nH]c2c1 | 9.58% (inactive) |
| Cc1cccc2nc(CSc3nc4[nH]ncc4c(=O)n3-c3cccc(Cl)c3)cc(=O)n12 | 0.93% (inactive) |
| CCOC(=O)C1(CCOc2ccccc2)CCN(Cc2cc(OC)c(O)cc2Cl)CC1 | 7.42% (inactive) |
| CCO[C@H]1OC(C(=O)NCc2ccccc2)=C[C@@H](c2coc3ccccc3c2=O)[C@@H]1CCCO | -1.21% (inactive) |
| O=C(CN(C(=O)c1nsc(Cl)c1Cl)c1cccc(F)c1)NC1CCCC1 | 5.34% (inactive) |
| CC(=O)N1CCOc2ccc(S(=O)(=O)N3CCC(C(=O)Nc4ccccc4F)CC3)cc21 | 47.6% (inactive) |
| CC(C)(C)NC(=O)NC(=O)COC(=O)Cn1c(C(F)(F)F)nc2ccccc21 | 60.1% (active) |
| Cc1cc(C)nc(SCc2nnc(SCC(=O)OC3CCCCC3)o2)n1 | -6.47% (inactive) |
| Cc1ccnc(NC(=O)c2ccco2)n1 | 63.2% (active) |
| CC1CC(C)CN(S(=O)(=O)c2cccc(C(=O)N3C(=O)c4cccc(N)c4C3=O)c2)C1 (stereo not given) | 3.91% (inactive) |
